Cytotoxicity call data for 69 molecules are collected here from the antibiotic and cytotoxicity screens of Wong et al. (2023).

Out of some 39,000 compounds screened, about 1,500 (3.8%) were called active. Many of the other results were omitted from the sample, so actives are more common in it than they were.

For the assay, the system named is HSkMC (human skeletal muscle cells). Nature of the assay: cytotoxicity call (relative viability < 0.9). The following applies: 10 µM.
In the case of `C[C@@H]1CN([C@H](C)CO)C(=O)c2cccc(NC(=O)NC3CCCCC3)c2O[C@@H]1CN(C)C(=O)Nc1ccc(C(F)(F)F)cc1`, the cytotoxicity call is “inactive”.

`C[C@@H]1CN([C@H](C)CO)C(=O)Cc2cc(NC(=O)Nc3ccc4c(c3)OCO4)ccc2O[C@@H]1CN(C)Cc1ccc(C(=O)Nc2ccccc2N)cc1`: the cytotoxicity call was “inactive”.

With `C[C@@H]1CN([C@@H](C)CO)C(=O)Cc2cc(NS(=O)(=O)c3ccc(F)cc3)ccc2O[C@@H]1CN(C)Cc1ccc(Cl)c(Cl)c1`, the cytotoxicity call was “active”.

Take `C[C@H](CO)N1C[C@H](C)[C@@H](CN(C)C(=O)NC2CCCCC2)Oc2c(NC(=O)Nc3ccc(C(F)(F)F)cc3)cccc2C1=O`: the cytotoxicity call is “inactive”.

With `COc1ccc(S(=O)(=O)N(C)C[C@H]2Oc3ccc(NC(=O)Nc4cccc5ccccc45)cc3C(=O)N([C@H](C)CO)C[C@H]2C)cc1`, the cytotoxicity call was “inactive”.

With `COc1ccc(NC(=O)N(C)C[C@@H]2Oc3c(NC(=O)Nc4cccc5ccccc45)cccc3C(=O)N([C@@H](C)CO)C[C@@H]2C)cc1`, the cytotoxicity call is “inactive”.

As to `C[C@]12C=CC(=O)N[C@@H]1CC[C@@H]1[C@@H]2CC[C@]2(C)[C@@H](C(=O)Nc3cc(C(F)(F)F)ccc3C(F)(F)F)CC[C@@H]12`, the cytotoxicity call is “inactive”.

In the case of `C[C@@H]1CN([C@H](C)CO)C(=O)Cc2cc(NS(=O)(=O)c3cn(C)cn3)ccc2O[C@@H]1CN(C)S(=O)(=O)c1ccc(F)cc1`, the cytotoxicity call is “inactive”.

For the molecule `C[C@H](CO)N1C[C@H](C)[C@@H](CN(C)C(=O)Nc2ccc(C(F)(F)F)cc2)Oc2c(NC(=O)Nc3cccc4ccccc34)cccc2C1=O`, the cytotoxicity call is “active”.

In the case of `C[C@@H]1CN([C@H](C)CO)C(=O)c2cc(NC(=O)Nc3ccc(C(F)(F)F)cc3)ccc2O[C@H]1CN(C)C(=O)NC1CCCCC1`, the cytotoxicity call is “inactive”.

`COc1ccccc1S(=O)(=O)N(C)C[C@H]1OCc2cn(nn2)CCCC(=O)N([C@H](C)CO)C[C@H]1C`: the cytotoxicity call was “inactive”.

For `Cc1noc(C)c1NC(=O)N(C)C[C@@H]1OCCCC[C@@H](C)Oc2ccc(NS(=O)(=O)c3ccc(Cl)cc3)cc2C(=O)N([C@H](C)CO)C[C@@H]1C`, the cytotoxicity call is “inactive”.

Turning to `C[C@@H]1CN([C@@H](C)CO)C(=O)Cc2cc(NC(=O)C3CCCCC3)ccc2O[C@@H]1CN(C)Cc1ccc(C(F)(F)F)cc1`, the cytotoxicity call is “active”.

As for `COc1ccccc1CNC(=O)C[C@@H]1C[C@H]2c3cc(NC(=O)C4CCOCC4)ccc3O[C@H]2[C@@H](CO)O1`, the cytotoxicity call was “inactive”.

Take `C[C@@H]1CN([C@H](C)CO)C(=O)Cc2cc(NC(=O)Nc3ccc(C(F)(F)F)cc3)ccc2O[C@@H]1CN(C)C(=O)NC1CCCCC1`: the cytotoxicity call is “active”.

As for `C[C@@H]1CCCCO[C@@H](CN(C)CC2CCCCC2)[C@@H](C)CN([C@@H](C)CO)C(=O)c2cc(NC(=O)Nc3ccc(F)cc3)ccc2O1`, the cytotoxicity call was “inactive”.

In the case of `CC(=O)N[C@H](Cc1ccc2ccccc2c1)C(=O)N[C@H](Cc1ccc(Cl)cc1)C(=O)N[C@H](Cc1cccnc1)C(=O)N[C@@H](CO)C(=O)N(C)[C@@H](Cc1ccc(O)cc1)C(=O)N[C@H](CC(N)=O)C(=O)N[C@@H](CC(C)C)C(=O)N[C@@H](CCCCNC(C)C)C(=O)N1CCC[C@H]1C(=O)N[C@H](C)C(N)=O`, the cytotoxicity call was “inactive”.

Regarding `Cc1ccc(-c2ccc3c(c2)O[C@@H](CN(C)C(=O)Nc2ccc(C(F)(F)F)cc2)[C@H](C)CN([C@H](C)CO)S3(=O)=O)cc1`, the cytotoxicity call is “active”.

As to `Cc1ccc(S(=O)(=O)Nc2ccc3c(c2)CC(=O)N([C@@H](C)CO)C[C@H](C)[C@H](CN(C)Cc2ccc(C(F)(F)F)cc2)O3)cc1`, the cytotoxicity call was “active”.

As for `Nc1ncnc2c1ncn2[C@H]1O[C@@H](CO)[C@H](O)[C@@H]1S`, the cytotoxicity call was “inactive”.

Regarding `COc1ccc(NC(=O)N(C)C[C@H]2OCCCC[C@@H](C)Oc3ccc(NS(=O)(=O)c4ccc(Cl)cc4)cc3C(=O)N([C@@H](C)CO)C[C@@H]2C)cc1`, the cytotoxicity call is “inactive”.

Consider `O=C(CCCCCNC(=O)OCc1ccc(CO[C@H]2C[C@@H](c3csc4ccccc34)C=C(C(=O)N3CCN(Cc4ccccc4)CC3)O2)cc1)NO`, for which the cytotoxicity call is “inactive”.

In the case of `COc1ccc(NC(=O)Nc2ccc3c(c2)C(=O)N([C@@H](C)CO)C[C@@H](C)[C@H](CN(C)Cc2ccc(C(F)(F)F)cc2)OCCCC[C@H](C)O3)cc1`, the cytotoxicity call was “inactive”.

Regarding `C[C@H](CO)N1C[C@H](C)[C@H](CN(C)Cc2ccc(Cl)c(Cl)c2)Oc2ccc(NC(=O)Cc3ccccc3)cc2CC1=O`, the cytotoxicity call is “inactive”.

Take `CN1C2CCC1CC(OC(c1ccccc1)c1ccccc1)C2.CS(=O)(=O)O` (centres undefined): the cytotoxicity call was “inactive”.

Take `CS(=O)(=O)Nc1ccc2c(c1)[C@@H]1C[C@H](CC(=O)NCc3ccc(-c4ccccc4)cc3)O[C@H](CO)[C@@H]1O2`: the cytotoxicity call was “inactive”.

For `C[C@@H]1CCCCO[C@@H](CN(C)C(=O)NC2CCCCC2)[C@H](C)CN([C@@H](C)CO)C(=O)c2cc(NS(=O)(=O)c3ccc(F)cc3)ccc2O1`, the cytotoxicity call was “inactive”.

With `C[C@@H]1CN([C@H](C)CO)C(=O)c2cc(NC(=O)Nc3ccc(F)cc3)ccc2O[C@H]1CN(C)CC1CCCCC1`, the cytotoxicity call is “inactive”.

Consider `C[C@@H]1CN([C@@H](C)CO)C(=O)c2cccc(NC(=O)Nc3ccc(C(F)(F)F)cc3)c2O[C@@H]1CN(C)Cc1ccc(Cl)c(Cl)c1`, for which the cytotoxicity call is “active”.

For `NCC[C@@H]1CC[C@@H](NC(=O)c2ccccc2F)[C@@H](CO)O1`, the cytotoxicity call was “inactive”.

As to `C[C@@H]1CN([C@@H](C)CO)C(=O)c2cc(NC(=O)Cc3cn(C)c4ccccc34)ccc2O[C@H]1CN(C)Cc1ccc(-c2ccccc2)cc1`, the cytotoxicity call is “inactive”.

As to `CC(=O)OC1CC(O)C(C)(C)C2CC(OC(C)=O)C3(C)C(CCC4(C)C(c5ccoc5)OC(=O)C5OC543)C12C` (centres undefined), the cytotoxicity call is “inactive”.

For `O=C(C[C@@H]1CC[C@H](NC(=O)CN2CCOCC2)[C@@H](CO)O1)NCc1cccc(F)c1`, the cytotoxicity call was “inactive”.

With `CCCC(=O)N1CC[C@]2(CC1)CN([C@H](CO)c1c2c2ccc(cc2n1C)OC)C(=O)CN1CCOCC1`, the cytotoxicity call was “inactive”.

In the case of `O=C(C[C@@H]1C[C@H]2c3cc(NC(=O)NC4CCCC4)ccc3O[C@H]2[C@H](CO)O1)NCc1ccc(-c2ccccc2)cc1`, the cytotoxicity call is “active”.

As for `CS(=O)(=O)N1C[C@H]2C[C@@H](F)[C@@H](O)[C@@H]2C1`, the cytotoxicity call was “inactive”.

Turning to `O=C(O)CNC(=O)[C@H]1COc2ccccc2O1`, the cytotoxicity call was “inactive”.

As for `C[C@H]1CN([C@@H](C)CO)C(=O)c2cccc(NC(=O)Nc3ccccc3)c2O[C@H]1CN(C)S(C)(=O)=O`, the cytotoxicity call was “inactive”.

On to `O=[N+]([O-])c1ccc(Oc2ccc(-c3ccccc3)cc2)cc1`, for which the cytotoxicity call was “inactive”.

With `COc1ccc(NC(=O)N(C)C[C@@H]2Oc3c(NC(=O)Nc4cccc5ccccc45)cccc3C(=O)N([C@H](C)CO)C[C@H]2C)cc1`, the cytotoxicity call is “inactive”.

With `C[C@H](CO)N1C[C@H](C)[C@H](CN(C)C(=O)Nc2ccc(C(F)(F)F)cc2)OCCCC[C@H](C)Oc2ccc(NS(=O)(=O)c3ccccc3)cc2C1=O`, the cytotoxicity call was “inactive”.

For `C[C@H](CO)N1C[C@H](C)[C@H](CN(C)Cc2ccc(C(F)(F)F)cc2)Oc2ccc(NC(=O)Nc3ccc4c(c3)OCO4)cc2C1=O`, the cytotoxicity call is “inactive”.

`CCS(=O)(=O)N1C[C@]2(C1)CN([C@@H](CO)c1c2c2ccc(cc2n1C)OC)C(=O)Nc1cccc(c1)F`: the cytotoxicity call was “inactive”.

As to `C[C@@H]1CN([C@@H](C)CO)C(=O)Cc2cc(NC(=O)Nc3cccc4ccccc34)ccc2O[C@H]1CN(C)C(=O)Nc1ccc(C(F)(F)F)cc1`, the cytotoxicity call is “inactive”.

In the case of `Cc1ccc(Nc2nnc(-c3ccccc3)c3ccccc23)cc1`, the cytotoxicity call is “inactive”.

Regarding `C[C@@H]1CCCCO[C@H](CN(C)Cc2ccc(Cl)c(Cl)c2)[C@@H](C)CN([C@@H](C)CO)C(=O)c2cc(NS(=O)(=O)c3ccc(F)cc3)ccc2O1`, the cytotoxicity call was “active”.

In the case of `C[C@H](CO)N1C[C@H](C)[C@H](CN(C)C(=O)Nc2ccc(C(F)(F)F)cc2)OCCCC[C@H](C)Oc2ccc(NS(=O)(=O)c3ccc(Cl)cc3)cc2C1=O`, the cytotoxicity call is “inactive”.

For `C[C@@H]1CCCCO[C@H](CN(C)Cc2ccccc2)[C@@H](C)CN([C@@H](C)CO)C(=O)c2cc(NC(=O)CCC(F)(F)F)ccc2O1`, the cytotoxicity call is “inactive”.

For the molecule `CN1CCN(C(=O)C[C@@H]2CC[C@@H]3[C@H](COc4ccc(NC(=O)C5CCCCC5)cc4C(=O)N3C)O2)CC1`, the cytotoxicity call was “inactive”.

For the molecule `CCOC(=O)c1c(CN2CCN(c3ccccc3C)CC2)n(-c2ccccc2)c2cc(Br)c(O)cc12`, the cytotoxicity call was “active”.

For `COc1ccc(CN(C)C[C@H]2Oc3ccc(NC(=O)Nc4ccc(C(F)(F)F)cc4)cc3C(=O)N([C@@H](C)CO)C[C@@H]2C)cc1`, the cytotoxicity call was “active”.

`C[C@H](CO)N1C[C@H](C)[C@H](CN(C)Cc2ccc(-c3ccccc3)cc2)Oc2ccc(NC(=O)Nc3ccc(F)cc3)cc2C1=O`: the cytotoxicity call is “inactive”.

For the molecule `CN(C)S(=O)(=O)Nc1cccc(N)c1`, the cytotoxicity call was “inactive”.

With `C[C@@H]1CN([C@H](C)CO)C(=O)c2cc(NS(=O)(=O)c3ccccc3)ccc2O[C@@H](C)CCCCO[C@@H]1CN(C)Cc1ccc(Cl)c(Cl)c1`, the cytotoxicity call is “active”.

As to `C[C@H]1CN([C@@H](C)CO)C(=O)c2c(c3ccccc3n2C)-c2ccccc2CO[C@H]1CN(C)Cc1cccc(C(F)(F)F)c1`, the cytotoxicity call was “inactive”.

With `C[C@@H]1CCCCO[C@H](CN(C)Cc2ccc(Cl)c(Cl)c2)[C@H](C)CN([C@@H](C)CO)C(=O)c2cc(NS(=O)(=O)c3ccccc3)ccc2O1`, the cytotoxicity call is “active”.

`Cc1noc(C)c1NC(=O)Nc1cccc2c1O[C@@H](CN(C)C(=O)NC(C)C)[C@@H](C)CN([C@@H](C)CO)C2=O`: the cytotoxicity call is “inactive”.

With `C[C@@H]1CCCCO[C@@H](CN(C)Cc2ccncc2)[C@H](C)CN([C@@H](C)CO)C(=O)c2cc(NS(C)(=O)=O)ccc2O1`, the cytotoxicity call was “inactive”.

Consider `COc1ccc(-c2cnc3c(c2)C(=O)N([C@@H](C)CO)C[C@@H](C)[C@@H](CN(C)C(=O)C2CCOCC2)O3)cc1`, for which the cytotoxicity call was “inactive”.

`CC1CCC2(C(=O)O)CCC3(C)C(=CCC4C5(C)CCC(O)C(C)(C)C5CCC43C)C2C1C` (centres undefined): the cytotoxicity call is “active”.

Regarding `CC(=O)Nc1nnc2n1CCS2`, the cytotoxicity call is “inactive”.

Take `CC(=O)n1cc([C@H]2C=C(C(=O)NCc3ccccc3)O[C@@H](OCc3ccc(CO)cc3)C2)c2ccccc21`: the cytotoxicity call was “inactive”.

`C[C@@H]1CCCCO[C@H](CN(C)Cc2ccncc2)[C@@H](C)CN([C@H](C)CO)C(=O)c2cc(NC(=O)NC3CCCCC3)ccc2O1`: the cytotoxicity call was “inactive”.

Consider `C[C@H](CO)N1C[C@H](C)[C@H](CN(C)Cc2ccc(Oc3ccccc3)cc2)Oc2ccc(NS(=O)(=O)c3ccccc3)cc2C1=O`, for which the cytotoxicity call was “inactive”.

For the molecule `Cc1ccccc1[C@@H](c1ncccc1C)N(C)C(=O)C1CCN(CCOc2ccc3ccccc3c2)CC1`, the cytotoxicity call is “inactive”.

For the molecule `C[C@H]1CCCCO[C@@H](CN(C)Cc2ccc(C(F)(F)F)cc2)[C@@H](C)CN([C@@H](C)CO)C(=O)c2cc(NC(=O)Nc3ccccc3)ccc2O1`, the cytotoxicity call was “active”.

Take `COCC(=O)Nc1ccc2c(c1)CC(=O)N2`: the cytotoxicity call was “inactive”.

As to `COCCOC(=O)N1C(=O)[C@@]2(c3cc(C#Cc4ccc(OC)cc4)ccc31)[C@H](c1ccccc1OCCO)N1[C@H](c3ccccc3)[C@H](c3ccccc3)OC(=O)[C@H]1[C@@H]2C(=O)N1CCN(c2ncccn2)CC1`, the cytotoxicity call is “inactive”.

As for `O=C(C[C@H]1C=C[C@@H](NC(=O)Cc2ccccn2)[C@@H](CO)O1)NCCCN1CCOCC1`, the cytotoxicity call was “inactive”.
